# Assay results published in publication PMC7862700, “An all-to-all approach to the identification of sequence-specific readers for epigenetic DNA modifications on cytosine”.
# Tests used:
# Test in all cases: DAPPL (digital affinity profiling via proximity ligation, sequencing); 10 mM Tris-HCl pH 7.5, 50 mM NaCl, 1 mM DTT, 4% glycerol, room temperature, 30 min; GST-TFs on glutathione beads, 16-mer random dsDNA library, 0.1% formaldehyde crosslink after washing; high values mean tight binding
# [1] = target: T1, FEV (Homo sapiens, UniProt Q99581 1-238); conditions: protein: recombinant; tags: N-terminal GST; dsDNA, one strand shown
# T1 sequence: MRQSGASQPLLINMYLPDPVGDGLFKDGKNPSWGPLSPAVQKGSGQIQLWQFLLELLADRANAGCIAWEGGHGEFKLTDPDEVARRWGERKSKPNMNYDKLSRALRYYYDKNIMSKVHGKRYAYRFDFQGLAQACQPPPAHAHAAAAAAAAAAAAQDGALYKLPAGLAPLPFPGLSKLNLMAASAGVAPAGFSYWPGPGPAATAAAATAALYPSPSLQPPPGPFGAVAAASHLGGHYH
# How it was run: (§1)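 Binding signal is given per hexamer as its read frequency for a factor divided by its frequency in the tag-only sample. GST-fused human transcription factors were expressed in yeast, captured on glutathione beads, barcoded with DNA and pooled with that sample, then incubated with 200 nmole of a 16-mer random double-stranded DNA library in Tris/NaCl/DTT/glycerol buffer for 30 min at room temperature. The pools were then washed, crosslinked, proximity-ligated, amplified by PCR and sequenced on an Illumina NextSeq500.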
# [2] = target: ETV5 (Homo sapiens, UniProt P41161 1-510); conditions: protein: recombinant; tags: N-terminal GST; dsDNA, one strand shown
# Chain of ETV5 (P41161 whole entry): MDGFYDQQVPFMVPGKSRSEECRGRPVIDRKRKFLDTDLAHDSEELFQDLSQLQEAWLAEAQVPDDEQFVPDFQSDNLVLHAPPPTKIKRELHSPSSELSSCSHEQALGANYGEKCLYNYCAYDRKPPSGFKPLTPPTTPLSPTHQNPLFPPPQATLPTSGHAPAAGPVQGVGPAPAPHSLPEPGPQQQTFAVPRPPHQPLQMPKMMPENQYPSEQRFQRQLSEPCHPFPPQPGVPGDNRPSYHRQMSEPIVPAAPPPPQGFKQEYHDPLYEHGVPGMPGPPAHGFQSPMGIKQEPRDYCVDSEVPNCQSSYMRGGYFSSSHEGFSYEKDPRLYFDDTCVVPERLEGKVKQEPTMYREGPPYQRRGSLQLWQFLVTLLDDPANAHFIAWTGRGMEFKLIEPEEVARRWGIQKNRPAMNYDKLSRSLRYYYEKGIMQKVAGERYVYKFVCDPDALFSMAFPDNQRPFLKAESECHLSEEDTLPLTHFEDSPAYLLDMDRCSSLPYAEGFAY
# How it was run: as §1
# [3] = target: HSF1 (Homo sapiens, UniProt Q00613 1-529); conditions: protein: recombinant; tags: N-terminal GST; chain copies: 3; dsDNA, one strand shown
# Chain of HSF1 (Q00613 whole entry): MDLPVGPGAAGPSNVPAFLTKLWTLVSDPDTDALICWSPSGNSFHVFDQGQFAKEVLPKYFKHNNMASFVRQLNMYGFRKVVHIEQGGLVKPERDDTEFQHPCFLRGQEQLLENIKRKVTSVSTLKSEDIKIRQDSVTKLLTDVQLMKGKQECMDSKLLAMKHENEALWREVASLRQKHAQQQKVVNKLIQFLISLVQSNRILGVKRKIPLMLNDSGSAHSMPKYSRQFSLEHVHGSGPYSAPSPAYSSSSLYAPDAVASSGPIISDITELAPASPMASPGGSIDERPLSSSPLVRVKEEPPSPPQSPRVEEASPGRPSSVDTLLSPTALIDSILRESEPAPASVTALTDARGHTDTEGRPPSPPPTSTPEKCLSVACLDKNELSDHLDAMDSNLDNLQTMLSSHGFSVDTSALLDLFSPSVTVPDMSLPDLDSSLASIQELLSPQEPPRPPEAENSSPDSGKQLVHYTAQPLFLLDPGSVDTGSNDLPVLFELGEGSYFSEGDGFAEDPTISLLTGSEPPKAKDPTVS
# How it was run: as §1
# [4] = target: T2, SPIC (Homo sapiens, UniProt Q8N5J4 1-248); conditions: protein: recombinant; tags: N-terminal GST; dsDNA, one strand shown
# T2 sequence: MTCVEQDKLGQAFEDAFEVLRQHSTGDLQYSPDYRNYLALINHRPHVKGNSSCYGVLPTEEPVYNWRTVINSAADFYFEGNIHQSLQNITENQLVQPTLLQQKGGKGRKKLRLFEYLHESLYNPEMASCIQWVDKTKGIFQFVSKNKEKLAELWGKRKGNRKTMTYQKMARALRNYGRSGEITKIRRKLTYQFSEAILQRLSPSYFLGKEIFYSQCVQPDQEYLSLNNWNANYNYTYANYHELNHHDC
# How it was run: as §1
# [5] = target: ELF4 (Homo sapiens, UniProt Q99607 1-663); conditions: protein: recombinant; tags: N-terminal GST; dsDNA, one strand shown
# Chain of ELF4 (Q99607 whole entry): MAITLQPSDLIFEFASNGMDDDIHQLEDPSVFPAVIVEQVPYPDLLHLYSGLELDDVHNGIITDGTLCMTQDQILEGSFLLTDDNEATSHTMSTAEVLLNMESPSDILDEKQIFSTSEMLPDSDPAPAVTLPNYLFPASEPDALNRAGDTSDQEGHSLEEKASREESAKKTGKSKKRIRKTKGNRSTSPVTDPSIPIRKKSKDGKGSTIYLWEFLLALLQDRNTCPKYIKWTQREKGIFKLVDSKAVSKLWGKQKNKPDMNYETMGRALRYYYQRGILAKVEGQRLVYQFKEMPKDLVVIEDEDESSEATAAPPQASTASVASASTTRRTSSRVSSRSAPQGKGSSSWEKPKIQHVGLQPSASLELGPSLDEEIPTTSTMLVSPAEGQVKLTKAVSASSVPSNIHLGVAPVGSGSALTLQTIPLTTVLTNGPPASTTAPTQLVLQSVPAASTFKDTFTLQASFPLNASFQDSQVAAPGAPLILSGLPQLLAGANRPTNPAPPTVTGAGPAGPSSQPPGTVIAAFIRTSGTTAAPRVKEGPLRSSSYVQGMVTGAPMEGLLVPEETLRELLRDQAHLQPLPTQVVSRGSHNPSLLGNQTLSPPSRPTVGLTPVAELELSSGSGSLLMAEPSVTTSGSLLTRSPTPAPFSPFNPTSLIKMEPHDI
# How it was run: as §1
# [6] = target: T3, ELK4 (Homo sapiens, UniProt P28324-2 1-405); conditions: protein: recombinant; tags: N-terminal GST; dsDNA, one strand shown
# T3 sequence: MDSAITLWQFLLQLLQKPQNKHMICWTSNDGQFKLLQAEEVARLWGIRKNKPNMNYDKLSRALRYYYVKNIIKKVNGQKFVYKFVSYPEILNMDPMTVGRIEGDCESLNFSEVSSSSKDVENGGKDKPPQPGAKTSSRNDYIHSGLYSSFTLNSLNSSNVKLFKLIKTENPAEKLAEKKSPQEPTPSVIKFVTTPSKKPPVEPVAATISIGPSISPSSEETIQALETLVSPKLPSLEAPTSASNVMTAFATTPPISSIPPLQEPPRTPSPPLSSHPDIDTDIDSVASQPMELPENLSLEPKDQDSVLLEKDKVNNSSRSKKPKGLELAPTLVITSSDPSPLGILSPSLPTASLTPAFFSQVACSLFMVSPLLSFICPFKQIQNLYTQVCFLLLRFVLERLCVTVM
# How it was run: as §1
# [7] = target: T4, ETV2 (Homo sapiens, UniProt O00321 1-342); conditions: protein: recombinant; tags: N-terminal GST; dsDNA, one strand shown
# T4 sequence: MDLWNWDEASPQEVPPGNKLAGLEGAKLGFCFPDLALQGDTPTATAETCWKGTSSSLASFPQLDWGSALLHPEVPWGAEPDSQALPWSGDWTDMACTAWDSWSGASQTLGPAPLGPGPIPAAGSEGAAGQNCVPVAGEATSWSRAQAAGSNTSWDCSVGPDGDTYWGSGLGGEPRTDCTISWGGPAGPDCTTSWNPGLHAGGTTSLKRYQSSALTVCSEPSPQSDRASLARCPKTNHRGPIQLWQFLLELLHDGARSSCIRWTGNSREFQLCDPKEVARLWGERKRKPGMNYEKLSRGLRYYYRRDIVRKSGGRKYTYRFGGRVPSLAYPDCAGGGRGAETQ
# How it was run: as §1
# [8] = target: T5, ELF3 (Homo sapiens, UniProt P78545 1-371); conditions: protein: recombinant; tags: N-terminal GST; dsDNA, one strand shown
# T5 sequence: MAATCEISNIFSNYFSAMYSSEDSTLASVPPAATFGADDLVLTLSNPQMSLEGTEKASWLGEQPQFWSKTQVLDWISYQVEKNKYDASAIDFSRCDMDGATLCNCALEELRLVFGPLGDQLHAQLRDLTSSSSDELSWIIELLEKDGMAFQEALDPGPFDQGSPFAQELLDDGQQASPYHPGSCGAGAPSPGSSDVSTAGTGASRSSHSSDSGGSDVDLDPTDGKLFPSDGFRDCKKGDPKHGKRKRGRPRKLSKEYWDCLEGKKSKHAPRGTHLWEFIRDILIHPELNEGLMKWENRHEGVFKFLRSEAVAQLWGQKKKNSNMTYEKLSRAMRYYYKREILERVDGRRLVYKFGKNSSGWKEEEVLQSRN
# How it was run: as §1
# [9] = target: CRX (Homo sapiens, UniProt O43186 1-299); conditions: protein: recombinant; tags: N-terminal GST; dsDNA, one strand shown
# Chain of CRX (O43186 whole entry): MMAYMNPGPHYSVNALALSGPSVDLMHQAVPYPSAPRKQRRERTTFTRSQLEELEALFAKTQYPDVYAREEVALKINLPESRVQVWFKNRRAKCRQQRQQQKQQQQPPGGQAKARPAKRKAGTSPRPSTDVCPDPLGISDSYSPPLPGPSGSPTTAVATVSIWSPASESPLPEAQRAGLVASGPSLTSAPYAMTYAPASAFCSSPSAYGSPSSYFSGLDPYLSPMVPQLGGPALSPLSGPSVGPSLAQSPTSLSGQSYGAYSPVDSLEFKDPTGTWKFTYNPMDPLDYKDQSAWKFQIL
# How it was run: as §1
# [10] = target: ETV1 (Homo sapiens, UniProt P50549 1-477); conditions: protein: recombinant; tags: N-terminal GST; dsDNA, one strand shown
# Chain of ETV1 (P50549 whole entry): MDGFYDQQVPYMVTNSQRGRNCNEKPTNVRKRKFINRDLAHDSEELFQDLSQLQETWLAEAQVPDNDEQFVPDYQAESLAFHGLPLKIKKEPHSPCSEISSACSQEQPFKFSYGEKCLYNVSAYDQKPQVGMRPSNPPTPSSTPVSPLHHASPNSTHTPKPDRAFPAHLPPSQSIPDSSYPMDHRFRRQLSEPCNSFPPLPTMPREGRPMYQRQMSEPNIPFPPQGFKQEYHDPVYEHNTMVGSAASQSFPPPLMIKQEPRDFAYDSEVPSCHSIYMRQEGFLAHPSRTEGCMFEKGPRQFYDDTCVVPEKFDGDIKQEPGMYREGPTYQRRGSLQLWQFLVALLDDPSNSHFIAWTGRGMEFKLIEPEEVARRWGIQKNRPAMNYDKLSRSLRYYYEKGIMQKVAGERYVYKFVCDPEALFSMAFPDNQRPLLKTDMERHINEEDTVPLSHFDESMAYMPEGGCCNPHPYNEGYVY
# How it was run: as §1
# [11] = target: T6, ERF (Homo sapiens, UniProt P50548 1-548); conditions: protein: recombinant; tags: N-terminal GST; dsDNA, one strand shown
# T6 sequence: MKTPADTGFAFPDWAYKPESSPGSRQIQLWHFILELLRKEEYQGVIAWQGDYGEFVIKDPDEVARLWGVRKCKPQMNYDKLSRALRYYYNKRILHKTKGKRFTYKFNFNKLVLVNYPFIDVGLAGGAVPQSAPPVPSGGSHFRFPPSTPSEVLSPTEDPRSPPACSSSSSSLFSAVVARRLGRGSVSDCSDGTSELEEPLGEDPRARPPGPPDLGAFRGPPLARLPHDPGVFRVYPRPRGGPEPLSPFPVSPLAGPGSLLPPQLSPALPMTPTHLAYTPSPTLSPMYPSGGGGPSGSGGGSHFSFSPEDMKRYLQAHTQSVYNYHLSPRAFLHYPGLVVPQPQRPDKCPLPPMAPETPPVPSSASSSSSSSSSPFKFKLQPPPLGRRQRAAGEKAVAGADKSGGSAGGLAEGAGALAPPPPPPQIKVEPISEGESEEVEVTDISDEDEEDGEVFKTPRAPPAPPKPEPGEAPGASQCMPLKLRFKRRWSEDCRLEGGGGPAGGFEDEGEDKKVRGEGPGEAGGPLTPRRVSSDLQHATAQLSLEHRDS
# How it was run: as §1
# [12] = target: T7, ETV3L (Homo sapiens, UniProt Q6ZN32 1-361); conditions: protein: recombinant; tags: N-terminal GST; dsDNA, one strand shown
# T7 sequence: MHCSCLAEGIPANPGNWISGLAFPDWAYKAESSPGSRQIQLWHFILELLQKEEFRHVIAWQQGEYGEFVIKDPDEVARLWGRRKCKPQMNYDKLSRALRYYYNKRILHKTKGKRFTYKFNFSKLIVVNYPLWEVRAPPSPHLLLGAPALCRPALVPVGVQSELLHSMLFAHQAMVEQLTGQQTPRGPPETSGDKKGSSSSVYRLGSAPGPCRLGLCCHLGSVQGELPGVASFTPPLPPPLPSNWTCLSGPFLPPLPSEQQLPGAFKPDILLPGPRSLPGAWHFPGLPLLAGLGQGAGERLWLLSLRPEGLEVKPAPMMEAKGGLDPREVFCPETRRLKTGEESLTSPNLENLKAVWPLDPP
# How it was run: as §1
# [13] = target: T8, ETS2 (Homo sapiens, UniProt P15036 1-469); conditions: protein: recombinant; tags: N-terminal GST; dsDNA, one strand shown
# T8 sequence: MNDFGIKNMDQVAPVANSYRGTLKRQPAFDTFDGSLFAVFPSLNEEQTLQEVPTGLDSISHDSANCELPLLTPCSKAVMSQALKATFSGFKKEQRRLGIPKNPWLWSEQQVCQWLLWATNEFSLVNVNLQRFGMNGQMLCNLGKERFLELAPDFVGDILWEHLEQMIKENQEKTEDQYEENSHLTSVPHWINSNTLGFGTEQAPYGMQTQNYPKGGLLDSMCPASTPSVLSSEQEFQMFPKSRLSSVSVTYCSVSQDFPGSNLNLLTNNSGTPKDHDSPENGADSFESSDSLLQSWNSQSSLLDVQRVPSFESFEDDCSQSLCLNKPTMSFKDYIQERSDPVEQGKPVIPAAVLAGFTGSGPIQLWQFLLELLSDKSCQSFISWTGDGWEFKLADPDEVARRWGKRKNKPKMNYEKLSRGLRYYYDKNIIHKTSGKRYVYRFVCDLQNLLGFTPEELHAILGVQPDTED
# How it was run: as §1
# [14] = target: T9, SPDEF (Homo sapiens, UniProt O95238 1-335); conditions: protein: recombinant; tags: N-terminal GST; dsDNA, one strand shown
# T9 sequence: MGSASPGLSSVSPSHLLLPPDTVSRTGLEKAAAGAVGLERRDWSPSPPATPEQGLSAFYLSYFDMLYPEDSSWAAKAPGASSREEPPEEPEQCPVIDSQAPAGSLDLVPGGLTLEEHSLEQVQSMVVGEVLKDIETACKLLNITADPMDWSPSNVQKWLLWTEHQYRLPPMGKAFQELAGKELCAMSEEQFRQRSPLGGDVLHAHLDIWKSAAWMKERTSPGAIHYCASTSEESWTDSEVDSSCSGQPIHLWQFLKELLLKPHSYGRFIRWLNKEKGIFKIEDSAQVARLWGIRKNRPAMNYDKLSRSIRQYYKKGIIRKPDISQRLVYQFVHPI
# How it was run: as §1
# [15] = target: T10, ETV7 (Homo sapiens, UniProt Q9Y603 1-341); conditions: protein: recombinant; tags: N-terminal GST; dsDNA, one strand shown
# T10 sequence: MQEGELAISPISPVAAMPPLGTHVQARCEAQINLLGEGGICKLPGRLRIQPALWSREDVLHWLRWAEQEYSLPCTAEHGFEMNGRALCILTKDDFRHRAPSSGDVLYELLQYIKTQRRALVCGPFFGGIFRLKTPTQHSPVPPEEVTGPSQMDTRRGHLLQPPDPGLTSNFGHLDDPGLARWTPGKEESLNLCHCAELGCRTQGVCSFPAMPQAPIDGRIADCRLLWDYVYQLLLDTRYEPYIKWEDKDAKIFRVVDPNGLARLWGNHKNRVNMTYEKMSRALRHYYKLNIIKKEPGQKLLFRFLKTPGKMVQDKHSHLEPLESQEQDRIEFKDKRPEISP
# How it was run: as §1
# [16] = target: T11, ELF5 (Homo sapiens, UniProt Q9UKW6-2 1-255); conditions: protein: recombinant; tags: N-terminal GST; dsDNA, one strand shown
# T11 sequence: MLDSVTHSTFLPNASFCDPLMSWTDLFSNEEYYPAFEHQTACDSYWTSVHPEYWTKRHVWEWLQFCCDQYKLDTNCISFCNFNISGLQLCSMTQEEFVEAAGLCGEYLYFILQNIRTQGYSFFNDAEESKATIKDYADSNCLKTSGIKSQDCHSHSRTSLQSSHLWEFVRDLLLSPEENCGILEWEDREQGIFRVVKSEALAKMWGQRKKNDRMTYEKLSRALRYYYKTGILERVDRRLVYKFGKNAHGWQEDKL
# How it was run: as §1
# [17] = target: T12, ETV3 (Homo sapiens, UniProt P41162-2 1-143); conditions: protein: recombinant; tags: N-terminal GST; dsDNA, one strand shown
# T12 sequence: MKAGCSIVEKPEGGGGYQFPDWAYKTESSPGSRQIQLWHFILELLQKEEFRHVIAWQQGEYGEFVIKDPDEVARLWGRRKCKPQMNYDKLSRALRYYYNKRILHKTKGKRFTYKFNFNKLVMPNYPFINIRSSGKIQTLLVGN
# How it was run: as §1
# [18] = target: ETV6 (Homo sapiens, UniProt P41212 1-452); conditions: protein: recombinant; tags: N-terminal GST; dsDNA, one strand shown
# Chain of ETV6 (P41212 whole entry): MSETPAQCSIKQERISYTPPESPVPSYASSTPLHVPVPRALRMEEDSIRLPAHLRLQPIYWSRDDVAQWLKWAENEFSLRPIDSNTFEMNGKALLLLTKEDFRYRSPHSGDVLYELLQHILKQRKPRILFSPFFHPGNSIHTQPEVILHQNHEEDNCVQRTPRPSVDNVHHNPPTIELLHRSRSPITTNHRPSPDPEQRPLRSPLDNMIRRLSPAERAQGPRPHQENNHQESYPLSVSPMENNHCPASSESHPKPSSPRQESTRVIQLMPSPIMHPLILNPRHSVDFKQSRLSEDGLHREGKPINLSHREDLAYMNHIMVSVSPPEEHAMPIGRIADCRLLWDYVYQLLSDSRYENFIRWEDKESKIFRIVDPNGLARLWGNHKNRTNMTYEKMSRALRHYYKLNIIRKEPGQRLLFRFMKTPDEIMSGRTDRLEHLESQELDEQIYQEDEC
# How it was run: as §1
sequence,measurement,setting,value
AATCCT,binding signal,[1],"1.32 fold enrichment (6-mer frequency, TF over GST control)"
same,binding signal,[2],"1.43 fold enrichment (6-mer frequency, TF over GST control)"
same,binding signal,[3],"2.25 fold enrichment (6-mer frequency, TF over GST control)"
same,binding signal,[4],"1.3 fold enrichment (6-mer frequency, TF over GST control)"
same,binding signal,[5],"1.27 fold enrichment (6-mer frequency, TF over GST control)"
same,binding signal,[6],"1.33 fold enrichment (6-mer frequency, TF over GST control)"
same,binding signal,[7],"1.34 fold enrichment (6-mer frequency, TF over GST control)"
same,binding signal,[8],"1.25 fold enrichment (6-mer frequency, TF over GST control)"
same,binding signal,[9],"3.32 fold enrichment (6-mer frequency, TF over GST control)"
same,binding signal,[10],"1.35 fold enrichment (6-mer frequency, TF over GST control)"
same,binding signal,[11],"1.21 fold enrichment (6-mer frequency, TF over GST control)"
same,binding signal,[12],"1.24 fold enrichment (6-mer frequency, TF over GST control)"
same,binding signal,[13],"1.32 fold enrichment (6-mer frequency, TF over GST control)"
same,binding signal,[14],"1.45 fold enrichment (6-mer frequency, TF over GST control)"
same,binding signal,[15],"1.41 fold enrichment (6-mer frequency, TF over GST control)"
same,binding signal,[16],"1.61 fold enrichment (6-mer frequency, TF over GST control)"
same,binding signal,[17],"1.37 fold enrichment (6-mer frequency, TF over GST control)"
same,binding signal,[18],"1.29 fold enrichment (6-mer frequency, TF over GST control)"
